# Where “and” joins values, the source holds several entries; their conditions need not be identical. Equal values may be shown once. The whole screen tested about 66,000 compounds, of which about 720 (1.1%) were called active. Rule as the data show it: active = normalised signal below about 0.5; inactive = the rest, inconclusive results apart. The list comes from a sample in which actives are over-represented; it also holds similar structures and randomly drawn compounds.
# Molecular target: Chromobox protein homolog 7 (Homo sapiens) (UniProt O95931)
# Sequence (O95931 whole entry, looked up): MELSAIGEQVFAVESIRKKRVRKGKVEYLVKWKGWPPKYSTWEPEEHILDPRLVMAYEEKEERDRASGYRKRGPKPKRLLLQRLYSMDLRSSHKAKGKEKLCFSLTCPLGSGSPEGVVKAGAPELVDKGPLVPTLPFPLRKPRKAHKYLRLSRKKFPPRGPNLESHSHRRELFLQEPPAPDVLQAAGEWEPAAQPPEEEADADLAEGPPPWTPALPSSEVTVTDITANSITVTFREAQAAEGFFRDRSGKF
# Test: blockers of CBX7 binding to H3K27me3 peptide – biochemical, AlphaScreen, primary screen (AID 1224903)
# Settings: AlphaScreen His6-CBX7 / biotin-H3K27me3 peptide binding, stronger effect = lower value; z-score: measured here: z-score of CBX7 signal
Structure (SMILES),normalised signal (fraction of DMSO),z-score
COc1ccc(-c2[nH]c(-c3ccc(C)cc3)nc2SCC(=O)Nc2ccc(F)cc2)cc1OC,0.756 (inactive),-11.6
O=C(Nc1ccc(C(F)(F)F)cc1)c1n[nH]c(=O)c2ccccc12,1.17 (inactive),1.04
CCCCNC(=O)c1cc(Nc2ccc(CC)cc2)nc2ccccc12,0.991 (inactive),-0.251
COc1ccc(OC)c(S(=O)(=O)NCCc2c(C)[nH]c3ccc(C)cc23)c1,0.427 (active),-0.571
Cc1ccc(Cc2cnc(CN(C)C)c(O)c2)cc1,0.477 (active),-6.92
Cc1ccc(OCC(=O)Nc2cccc(-c3nc4ncccc4o3)c2)cc1,1.02 (inactive),0.227
Cc1ccn2c(NC3CCCCC3)c(-c3cccs3)nc2c1,0.819 (inactive),-1.46
O=C(NCCCc1nc2ccccc2n1Cc1ccccc1F)c1ccc(F)cc1,0.957 (inactive),-1.01
COc1ccc(N2CC(C(=O)Nc3ccc(C(C)C)cc3)CC2=O)cc1 (stereo unspecified),1.06 (inactive),0.0758
Cc1cc(N2CCCCC2)nc2ccc(NC(=O)c3cnccn3)cc12,0.882 (inactive),-2.15
CCN(C(=O)Cc1nc(N)n[nH]1)C1(C(=O)Nc2ccccc2)CCCCC1,0.201 (active),-14.5
CCCCCC(O)(CCN1CCCCC1)c1ccccc1 (stereo unspecified),1.09 (inactive),2.44
COc1cccc(-c2nc(CS(=O)(=O)CC(=O)NCCCN(CC(C)C)CC(C)C)c(C)o2)c1,1.42 (inactive),3.56
O=C(NC1CC1)c1ccc2c(c1)NC(=O)c1ccccc1N2,0.861 (inactive),-2.13
COc1cccc(-n2ccnc2SCC(=O)Nc2ccc(Br)cc2)c1,0.458 (active),-0.719
Cc1sc2ncnc(NCC3(c4ccccc4)CCCC3)c2c1C,1.08 (inactive),1.89
O=C(NC1CCCC1)c1nn2c(C(F)(F)F)cc(-c3ccc(F)cc3)nc2c1Cl,1.08 (inactive),0.569
O=C(COc1ccc(Cl)cc1)NCc1nnc(SCC(=O)NCC2CCCO2)o1 (stereo unspecified),1.04 (inactive),1.76
CCOc1ccc(-n2ccnc2SCC(=O)Nc2cccc(Cl)c2)cc1,0.445 (active),-0.736
Cc1ccc(CNC(=O)c2c(-c3ccccc3)noc2C)cc1,1.03 (inactive),0.952
CCCn1cnc2cc(NCc3cc(OC)ccc3OC)ccc21,0.919 (inactive),-2.03

Structure (SMILES),normalised signal (fraction of DMSO),z-score
CCOC(=O)c1cnc2c(C)cc(C)cc2c1Nc1ccc(N2CCOCC2)cc1,0.35 (active),-16.2
Cc1cc(C)nc(N=C(N)N2CCC(Cc3ccccc3)CC2)n1,0.97 (inactive),-0.61
Cc1cccc(C)c1Nc1c(-c2ccsc2)nc2cnccn12,0.944 (inactive),-0.669
Cc1ccc(C(=O)CN2C3=NCCN3c3ccccc32)cc1,0.994 (inactive),-0.186
CC1CCCCC1NS(=O)(=O)c1ccc2c(c1)CCN2C(=O)C1CCC1 (stereo unspecified),0.937 (inactive),-2.14
CCN(CCNC(=O)Cn1nc(-c2ccc(Cl)cc2)ccc1=O)c1ccccc1,0.859 (inactive),-7.3
CC(=O)N1CCC(N(C(=O)Nc2ccc(Cl)cc2)C2CCCCCC2)CC1,1.02 (inactive),0.287
CCCN1C(=O)C(O)(CC(=O)c2ccc(CC)cc2)c2cc(Br)ccc21 (stereo unspecified),0.0492 (active),-1.07
Cc1ccc(C(C)C)c(OCc2nnc(NC(=O)c3ccc(Br)cc3)s2)c1,1.06 (inactive),0.262
CC1(C)CC(=O)c2cc(OCC(=O)NCCCN3CCCC3)ccc2O1,0.509 (inactive),-9.7
COc1ccc(C2CC(=O)N(CC(=O)Nc3ccc(C)c(Cl)c3)c3ccccc3S2)cc1 (stereo unspecified),0.931 (inactive),-1.15
O=C(Nc1ccccc1C(F)(F)F)N1CCN(c2ccc3nnc(-c4ccccc4)n3n2)CC1,0.759 (inactive),-3.38
CCOC(=O)c1cnc2cc(Cl)c(OC)cc2c1Nc1ccc(C(F)(F)F)cc1,0.983 (inactive),-0.244
COc1ccc(Cl)cc1C1CC(=O)Nc2cc3c(cc21)OCO3 (stereo unspecified),1.03 (inactive),0.351
CCCNC(=O)c1ccc2c(c1)N(Cc1ccccc1)C(=O)c1ccccc1S2(=O)=O,1.14 (inactive),2.25
CC1CCCCN1CCCNC(=O)C1CCC(=O)N1C1CCCC1 (stereo unspecified),1.05 (inactive),1.64
Cc1ccc(NC(=O)CCc2nnc3ccc(NCc4ccccc4Cl)nn23)cc1,0.916 (inactive),-2.3
Cc1nc2sc(C(c3cccs3)N3CCc4ccccc4C3)c(O)n2n1 (stereo unspecified),0.953 (inactive),-2.28
Cc1cc(C)cc(OC(C)C(=O)N(Cc2ccc(Cl)cc2)C2CCS(=O)(=O)C2)c1 (stereo unspecified),0.978 (inactive),-0.282
Cc1ccc(NC(=O)C2CCCN(S(=O)(=O)c3cccc4cccnc34)C2)cc1F (stereo unspecified),1.02 (inactive),0.516
Cc1[nH]c2ccc(OC(F)(F)F)cc2c1CCNS(=O)(=O)c1ccc(C(C)C)cc1,0.913 (inactive),-1.89

Structure (SMILES),normalised signal (fraction of DMSO),z-score
Cc1ccc(OCc2nc(C#N)c(N3CCCC3)o2)cc1,0.417 (active),-10.6
COc1ccc(-n2ccnc2SCC(=O)Nc2ccc(C)cc2)cc1,0.62 (inactive),-0.504
CCOc1ccc(-c2nnc(Nc3ccc(C(N)=O)cc3)c3ccccc23)cc1,0.436 (active),-2.64
Cc1ccc(Nc2c(-c3ccc(Cl)cc3)nc3sccn23)c(C)c1,0.736 (inactive),-5.27
Cn1c(C(=O)NCCCSC2CCCCC2)cc2sc(Cl)cc21,1.03 (inactive),0.498
CC(=O)Nc1ccccc1-c1nc2ccccc2n(C)c1=O,1.23 (inactive),3.65
Cc1ccc(-c2nnc(Nc3ccc(OCC(N)=O)cc3)c3ccccc23)cc1S(=O)(=O)NC(C)C,0.723 (inactive),-5.21
COc1ccccc1Nc1nc(-c2ccc(Br)cc2)cs1,0.904 (inactive) and 0.953 (inactive),-2.04 and -0.747
Cc1cc(=O)n2nc(N3CCCC(C(=O)N4CCCCC4)C3)sc2n1 (stereo unspecified),1.09 (inactive),0.832
COc1ccc(S(=O)(=O)NCCc2c(C)[nH]c3ccc(C)cc23)cc1C,0.907 (inactive),-1.43
CCOC(=O)c1cc(-c2ccccc2)n(-c2cccc(C(=O)Nc3nccs3)c2)c1C,0.944 (inactive),-1.01
CCCCCCNC(=O)c1c[nH]c2ccc(S(=O)(=O)N(CC)c3cccc(C)c3)cc2c1=O,1.08 (inactive),1.26
CCN(CCCNC(=O)C(C)N1C(=O)COc2ccc(C)cc21)c1ccccc1 (stereo unspecified),0.631 (inactive),-6.67
CCOC(=O)c1cnc2c(C)cc(C)cc2c1Nc1cccc(OC)c1,1.03 (inactive),0.43
CN(Cc1ccccc1)S(=O)(=O)c1ccc(C(=O)Nc2nnc(-c3ccccc3Cl)o2)cc1,0.095 (active),-15.2
Cc1ccc(C(C)C)cc1OCC(O)Cn1cnc2ccccc21 (stereo unspecified),0.815 (inactive),-2.55
Cc1ccc(Nc2nc(-c3ccccc3)c3cc(Cl)ccc3n2)cc1,1.7 (inactive),11.8
CCN1CCN(c2ccc(Nc3nc(-c4ccccc4)c4cc(Cl)ccc4n3)cc2)CC1,0.231 (active),-24.9
CCCCn1c(C2CC(=O)N(c3ccc(CC)cc3)C2)nc2ccccc21 (stereo unspecified),0.96 (inactive),-0.9
Cc1ccc(C)c(CN2C(=O)CSc3ccc(C(=O)NCCCN4CCCCCC4)cc32)c1,0.98 (inactive),-0.433
COc1ccc(CNC(=O)C2CCN(S(=O)(=O)c3c(C)noc3C)CC2)cc1,1.02 (inactive),0.788

# Source: PubChem BioAssay AID1224903 (Bradner/Qi Labs at DFCI, 2016)
